This is a sample that favours compounds with a hit; in the whole collection about 3.5% have one here.
FBW7 activator – human FBW7 E3 ligase activation, primary screen. AlphaScreen FBW7–phospho-cyclin E peptide binding, activator screen. normalized activity (activation), % at 26.1 µM. actives 0.13% (n = 650,000). AID 1259310; in the data active = normalized activity above about 1.9%;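 note: purified mutant Fbw7 with reduced substrate affinity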
MITF primary – human MITF inhibition, primary screen; inhibition, % at 2.6 µM; AlphaScreen MITF homodimerization, bead proximity signal; O75030; actives 0.91% (n = 650,000); in the data active = inhibition above about 50%;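 note: 0% = vehicle wells with protein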
TEAD-YAP block – TEAD-YAP interaction inhibition; inhibition, % at 9.12 µM; AID 1259422; HEK-TIYL cells, TEAD-Gal4/YAP UAS-luciferase luminescence; actives 1.4% (n = 640,000); in the data active = inhibition above about 32%;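 note: 0% = median of test compound wells and 100% = reference inhibitor wells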
GPR151 ag – human GPR151 activation; Q8TDV0; PathHunter beta-arrestin GPR151 cells, luminescence; activation, % at 11.2 µM; actives 1% (n = 650,000); AID 1508602; in the data active = activation above about 4.9%;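 note: 0% = median of compound wells and 100% = cells with positive control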
Target sequence (Q8TDV0 whole entry, looked up): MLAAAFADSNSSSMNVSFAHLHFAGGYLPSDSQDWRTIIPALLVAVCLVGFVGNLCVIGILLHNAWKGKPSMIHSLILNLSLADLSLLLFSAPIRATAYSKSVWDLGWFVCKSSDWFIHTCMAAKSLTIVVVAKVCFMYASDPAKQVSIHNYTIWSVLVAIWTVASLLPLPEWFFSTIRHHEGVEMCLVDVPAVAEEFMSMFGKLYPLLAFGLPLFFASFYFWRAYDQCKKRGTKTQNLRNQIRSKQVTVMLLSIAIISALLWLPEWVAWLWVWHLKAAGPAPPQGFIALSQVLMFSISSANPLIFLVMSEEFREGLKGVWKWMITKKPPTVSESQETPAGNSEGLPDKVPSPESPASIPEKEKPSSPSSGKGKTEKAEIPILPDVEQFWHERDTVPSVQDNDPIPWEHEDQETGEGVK
MITF confirm – human MITF inhibition, confirmation; inhibition, % at 2.6 µM; shares compounds with MITF primary; AID 1259372; actives 16% (n = 4,700); AlphaScreen MITF homodimerization, biotin/His-MITF beads;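 active = inhibition above a cutoff derived from the DMSO control wells, cut at about 28% in these data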;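 note: 0% = MITF dimer wells with DMSO only; inhibitors lower the bead chemiluminescence by keeping MITF from dimerizing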
AS interf DR – counter-screen: compounds optically interfering with AlphaScreen | shares compounds with MITF primary | AlphaScreen optical interference counterscreen, cell-free | IC50, µM | actives 6% (n = 480) | AID 1259373; call rule not given here
AS interf ctr – AlphaScreen optical interference, counter-screen. shares compounds with MITF primary. LysRS AlphaScreen counterscreen, signal interference, triplicate. inhibition, % at 2.6 µM. actives 7.6% (n = 4,700). AID 1259376;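 active = inhibition above a cutoff derived from the DMSO control wells, cut at about 30% in these data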
* hit, by the source's call.

For Cc1cc(C)n(CCCNCC(O)COCc2cccs2)n1 (stereo unspecified) the results were FBW7 activator 0.1, MITF primary 78.9*, TEAD-YAP block 10.5, GPR151 ag 1.2, MITF confirm 11.7 and AS interf ctr 13.9.
For COc1ccc(CN(C)CCc2ccccn2)c(OC)c1 the results were FBW7 activator 0.1, MITF primary 77.0*, TEAD-YAP block 2.2, GPR151 ag -1.4, MITF confirm 4.3 and AS interf ctr 3.4.
`CC1=C(C(=O)OCc2ccc3c(c2)OCO3)C(c2ccccc2OC(C)C)NC(=O)N1` (stereo unspecified) gave FBW7 activator 1.1, MITF primary 11.6, TEAD-YAP block -9.0 and GPR151 ag -0.2.
Screening Nc1nnc(SCC(=O)Nc2nnc(SCC(=O)Nc3ccc(Cl)c(Cl)c3)s2)s1 returned FBW7 activator -0.2, MITF primary -7.5, TEAD-YAP block 2.6 and GPR151 ag 0.4.
`O=C(COc1ccccc1)NCC(=O)N/N=C/c1ccc([N+](=O)[O-])s1` gave FBW7 activator -0.1, MITF primary 2.6, TEAD-YAP block -8.0 and GPR151 ag -0.5.
Screening CC1CC(C)CN(S(=O)(=O)c2ccc(C(=O)Nc3sc4c(c3C(N)=O)CCCCC4)cc2)C1 (stereo unspecified) returned FBW7 activator 0.0, MITF primary 71.4*, TEAD-YAP block 5.2, GPR151 ag -1.3, MITF confirm -5.3 and AS interf ctr -4.0.
`Cn1c(CN2CCOCC2)nc(=O)c2ccccc21` gave FBW7 activator 0.0, MITF primary 53.3*, TEAD-YAP block -1.6, GPR151 ag 0.1, MITF confirm 1.3 and AS interf ctr -6.0.
`Cc1ccccc1CN1CCN(C2CCCC2)CC1` gave FBW7 activator 0.1, MITF primary 57.1*, TEAD-YAP block 8.8, GPR151 ag 2.7, MITF confirm -18.2 and AS interf ctr 3.6.
For CC1CCN(C2CCN(Cc3cccc(Cl)c3)CC2)CC1 the results were FBW7 activator 0.2, MITF primary 57.1*, TEAD-YAP block 2.2, GPR151 ag 0.6, MITF confirm -12.4 and AS interf ctr -5.7.
For CC(NCc1ccc([N+](=O)[O-])cc1)C1COc2ccccc2O1 (stereo unspecified) the results were FBW7 activator 0.1, MITF primary 62.0*, TEAD-YAP block -6.3, GPR151 ag -0.2, MITF confirm -11.5 and AS interf ctr -5.5.
`Cc1cccc(C(=O)Nc2ccc(Br)cc2F)c1[N+](=O)[O-]` gave FBW7 activator -0.1, MITF primary 0.9, TEAD-YAP block -64.6 and GPR151 ag 1.4.
Screening Cc1cccc(C)c1OCCCCn1ccnc1 returned FBW7 activator 0.4, MITF primary 70.1*, TEAD-YAP block 6.0, GPR151 ag 0.0, MITF confirm -5.0 and AS interf ctr -3.8.
`Cc1ccc(OCCN2CCN(C)CC2)c([N+](=O)[O-])c1` gave FBW7 activator -0.1, MITF primary 75.9*, TEAD-YAP block -10.0, GPR151 ag 2.2, MITF confirm -9.2 and AS interf ctr 0.2.
`CCN1CCN(CC(=O)N/N=C/c2cc(Br)cs2)CC1` gave FBW7 activator 0.6, MITF primary 67.8*, TEAD-YAP block 19.9, GPR151 ag 0.3, MITF confirm -0.9 and AS interf ctr 3.1.
Screening CC(=O)c1ccc(OCc2cc(C(=O)N(C)C(C)c3ccon3)no2)cc1 (stereo unspecified) returned FBW7 activator -0.1, MITF primary -19.0, TEAD-YAP block 1.5 and GPR151 ag -2.0.
Screening O=C(c1ccco1)N1CCN(Cc2ccccc2F)CC1 returned FBW7 activator 0.0, MITF primary 61.2*, TEAD-YAP block -1.5, GPR151 ag 2.0, MITF confirm 10.1 and AS interf ctr 11.8.
Screening CC(C)(c1cc(CN2CCCCC2)c(O)c(CN2CCCCC2)c1)c1cc(CN2CCCCC2)c(O)c(CN2CCCCC2)c1 returned FBW7 activator 0.0, MITF primary 3.8, TEAD-YAP block 17.2 and GPR151 ag 0.8.
For CCCN1C(=O)c2ccc(C(=O)Nc3ccc(Br)cc3C(=O)O)cc2C1=O the results were FBW7 activator -0.2, MITF primary -2.0, TEAD-YAP block -5.0 and GPR151 ag 0.2.
`COc1ccc(CN2CCN(Cc3ccccc3C(F)(F)F)CC2)c(OC)c1` gave FBW7 activator 0.5, MITF primary 77.6*, TEAD-YAP block 7.1, GPR151 ag -0.1, MITF confirm 16.3 and AS interf ctr 14.1.
COc1cccc(NCC(O)Cn2c3ccccc3n3c(=O)cc(C)c(C#N)c23)c1 (stereo unspecified) was read as FBW7 activator 0.0, MITF primary 6.0, TEAD-YAP block 7.5 and GPR151 ag 1.3.
Screening Cc1cccc(NS(=O)(=O)c2c[nH]c(=O)[nH]c2=O)c1C returned FBW7 activator 1.1, MITF primary 10.6, TEAD-YAP block -10.4 and GPR151 ag -2.6.
For COc1ccc(C2SCC(C(=O)O)N2C(C)=O)cc1OC (stereo unspecified) the results were FBW7 activator 0.0, MITF primary 50.6*, TEAD-YAP block -2.1, GPR151 ag -0.1, MITF confirm 10.5 and AS interf ctr 14.4.
Screening C=CCc1cc(C)ccc1OCCCCn1ccnc1 returned FBW7 activator 0.3, MITF primary 74.5*, TEAD-YAP block -7.4, GPR151 ag -1.5, MITF confirm 35.4*, AS interf DR >6.48 and AS interf ctr 3.3.
Clc1cccc(/C=C/c2nn3c(-c4cccnc4)nnc3s2)c1 was read as FBW7 activator 0.1, MITF primary 9.4, TEAD-YAP block -5.5 and GPR151 ag 1.4.
c1cncc(-c2n[nH]c(C3CCN(Cc4ccncc4)CC3)n2)c1 was read as FBW7 activator -0.1, MITF primary 53.6*, TEAD-YAP block -2.8, GPR151 ag -0.9, MITF confirm 5.0 and AS interf ctr 10.7.
For COc1ccc(C(=O)c2snc(NCc3ccccc3)c2N)cc1 the results were FBW7 activator 0.0, MITF primary 4.8, TEAD-YAP block -20.6 and GPR151 ag 0.7.
Screening CCCCNC(=O)CSCc1nc(-c2ccc(C)cc2)oc1C returned FBW7 activator 0.6, MITF primary 18.4, TEAD-YAP block 4.3 and GPR151 ag 2.1.
For CC(=O)NNC(=O)Cn1c2ccccc2c(=O)c2ccccc21 the results were FBW7 activator 0.1, MITF primary 17.4, TEAD-YAP block 0.1 and GPR151 ag -0.6.
For c1ccc(COc2ccc(OCCCCn3ccnc3)cc2)cc1 the results were FBW7 activator -0.5, MITF primary 60.3*, TEAD-YAP block -3.6, GPR151 ag -1.1, MITF confirm 36.0*, AS interf DR >6.48 and AS interf ctr 25.3.
For Cc1ccc2c(CNCCc3ccccc3)c(C(=O)O)[nH]c2c1 the results were FBW7 activator -0.1, MITF primary -0.6, TEAD-YAP block 0.9 and GPR151 ag 2.7.
Screening CCN(CC)S(=O)(=O)c1ccc(N2CCN(c3ccc(C(F)(F)F)cn3)CC2)nc1 returned FBW7 activator 0.1, MITF primary -3.3, TEAD-YAP block 3.2 and GPR151 ag -1.2.
